Experimental data from the supplement of paper PMC6555819.

Experiments:
Assay in all cases: PBM binding z-score (relative to random genomic background probes); higher = stronger binding; sequences stand for … in GC…GCGATTGACAGCGTAGAATGAAGG
[1] = test system: RARb homodimer (NR concentration 270 nM)
How it was run: (§1)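 Custom Agilent 4×180K protein-binding microarrays carried double-stranded probes. Their 34-nt variable regions held direct-repeat seeds, single-nucleotide variants, half-site ablations and random human genomic background sequences. Arrays were incubated 1 h with ligand-free nuclear receptor dimers in PBS pH 7.4, 2% milk, 0.02% Triton X-100, 1 mM DTT, 0.2 mg/mL BSA and 0.4 mg/ml salmon testes DNA. Antibodies against each partner (one per run) detected binding, and scanned fluorescence was regression-normalized. Binding z-scores use random background probes as reference.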

[2] = test system: RARg:RXRa (NR concentration 270 nM, RXRa partner concentration 90 nM)
How it was run: as §1

[3] = test system: RARg homodimer (NR concentration 270 nM)
How it was run: as §1

[4] = test system: RXRa DBDmut IVT, anti-RXR (DBD mutation: RXRa K156A/R161A, NR concentration 90 nM)
How it was run: as §1

[5] = test system: RXRa homodimer (NR concentration 180 nM)
How it was run: as §1

[6] = test system: THRa:RXRa (NR concentration 90 nM, RXRa partner concentration 90 nM)
How it was run: as §1

[7] = test system: THRa homodimer (NR concentration 90 nM)
How it was run: as §1

[8] = test system: VDR homodimer (NR concentration 270 nM)
How it was run: as §1

Row | Sequence | PBM binding z-score [1] | PBM binding z-score [2] | PBM binding z-score [3] | PBM binding z-score [4] | PBM binding z-score [5] | PBM binding z-score [6] | PBM binding z-score [7] | PBM binding z-score [8]
1 | CCTGCTAGGTCGTGGTCAGCTAATCTACAGTATG | 1.21 | 0.958 | 1.4 | 0.759 | 0.607 | 0.876 | 0.18 | -0.0912
2 | GCAGACAGGTAAAACGCAGGTAACTCAGGGTGGC | 0.258 | -0.164 | -0.43 | -0.576 | 0.223 | 0.964 | -0.354 | -0.545
3 | TTACCAAGTTGAAGGTCGTTGATCCCTCTGTAGA | 1.15 | 0.339 | 0.342 | 1.07 | 1.2 | 1.26 | 0.0178 | 1.49
4 | ACTATTAGTCGACTTAGGGCAACCGATACGACGC | 0.58 | 0.342 | 0.707 | 0.415 | 0.416 | 1.09 | 0.02 | -0.338
5 | AGTCGAAGTTCAGGACGAGGTAACGTAAAGCACG | 1.36 | 2.55 | 1.89 | 1.42 | 1.28 | 3.25 | 1.62 | 0.996
6 | CCTAGCGGGCCAATCTGGGTCACTCAAGGCTTGA | 2.14 | 0.91 | 0.984 | -0.4 | 0.724 | 3.59 | 0.327 | -0.159
7 | CCTTACGTGTCACTCCAGGTTATAGCATCGGAGT | 1.36 | 0.925 | 1.27 | 1.09 | 0.845 | 3.43 | 1.14 | 1.24
8 | CGTCCAAGTTCAGAGAGGTCAGTGAATGCCGAGT | 4.58 | 4.46 | 5 | 4.24 | 3.48 | 3.14 | 1.43 | 7.06
9 | CTCGAAAGGTCGGTTGATGTGAGTATACGGATAA | 1.8 | 2.39 | 2.37 | 0.767 | 1.96 | 2.01 | -0.0197 | 0.986
10 | TCTTGTAGATCAACAGGAGATTAAGAAAGATCGA | -1.12 | -0.112 | -0.181 | 0.2 | 0.147 | -0.777 | -1.13 | -0.417
11 | CAAACTAGGCCACGAAAGGTCAAAGTCGAATGAC | 4.95 | 6.06 | 5.76 | 1.47 | 6.58 | 4.26 | 0.939 | 2.37
12 | CGTCCAAGGGCATAGGAGGTCAGTGAAGACAGAT | 3.72 | 3.42 | 3.68 | 1.44 | 2.65 | 4.64 | 0.738 | 2.25
13 | CCGACTGAGGCAAGGTTACCATAACGCACAGCCA | 1.01 | 0.557 | 0.458 | 0.18 | 0.97 | 1.26 | 0.413 | 0.118
14 | CGTCCAACGTCAGAGAGGTCAGTGAATGCCGAGT | 3.88 | 2.75 | 3.06 | 0.53 | 2.32 | 2.39 | 0.645 | 1.67
